Compounds without any hit were thinned out: in the full panel of roughly 83,000, 20% have a hit.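 A percent growth of 40 corresponds to 60% growth inhibition; 0 means no net growth; -100 means all cells died. Active threshold: below 10.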 Activity calls are given as the source filed them.
Key:
Assay in all cases: NCI-60 one-dose screen, 48 h (100 = growth as untreated, 0 = no growth, -100 = all killed)
Details in all cases: 10 µM unless noted
DU-145 prostate = test system: DU-145 prostate
K-562 leukemia = test system: K-562 leukemia
MALME-3M melanoma = test system: MALME-3M melanoma
MDA-MB-231 breast = test system: MDA-MB-231 breast
RXF 393 renal = test system: RXF 393 renal
SF-268 CNS = test system: SF-268 CNS
SF-295 CNS = test system: SF-295 CNS
SF-539 CNS = test system: SF-539 CNS
UACC-257 melanoma = test system: UACC-257 melanoma
M14 melanoma = test system: M14 melanoma
HCT-15 colon = test system: HCT-15 colon
HT29 colon = test system: HT29 colon
SNB-75 CNS = test system: SNB-75 CNS
SNB-19 CNS = test system: SNB-19 CNS
U251 CNS = test system: U251 CNS
PC-3 prostate = test system: PC-3 prostate
SK-MEL-5 melanoma = test system: SK-MEL-5 melanoma
UACC-62 melanoma = test system: UACC-62 melanoma
LOX IMVI melanoma = test system: LOX IMVI melanoma
SK-MEL-28 melanoma = test system: SK-MEL-28 melanoma

Measured: growth

Cl.Fc1c[c-]c(-c2ccccn2)c(F)c1.[Pt].c1ccc([PH+](C[PH+](c2ccccc2)c2ccccc2)c2ccccc2)cc1
active: DU-145 prostate -94.8% | K-562 leukemia -18.5% | MALME-3M melanoma -92.9% | MDA-MB-231 breast -83.8% | RXF 393 renal -91.6% | SF-268 CNS -70% | SF-295 CNS -87.6% | SF-539 CNS -86.4% | UACC-257 melanoma -48.6% | M14 melanoma -87.1% | HCT-15 colon -80.1% | HT29 colon -64.7% | SNB-75 CNS -95.5% | SNB-19 CNS -88.9% | U251 CNS -77.1% | PC-3 prostate -57.7% | SK-MEL-5 melanoma -98.2% | UACC-62 melanoma -82.3% | LOX IMVI melanoma -88.9% | SK-MEL-28 melanoma -92.5%

COc1ccc(/C(C)=N/NS(=O)(=O)c2ccc(C)cc2)cc1OC
inactive: DU-145 prostate 118% | K-562 leukemia 111% | MALME-3M melanoma 121% | MDA-MB-231 breast 113% | RXF 393 renal 115% | SF-268 CNS 106% | SF-295 CNS 98.9% | SF-539 CNS 103% | UACC-257 melanoma 104% | M14 melanoma 117% | HCT-15 colon 103% | HT29 colon 109% | SNB-75 CNS 108% | SNB-19 CNS 107% | U251 CNS 99.6% | PC-3 prostate 91.6% | SK-MEL-5 melanoma 103% | UACC-62 melanoma 105% | LOX IMVI melanoma 93.1% | SK-MEL-28 melanoma 123%

O=S(=O)(NCCNc1cc(-c2c(-c3cccc(O)c3)nc3sccn23)ccn1)c1ccc(Br)cc1
inactive: DU-145 prostate 57.9% | K-562 leukemia 34.5% | MALME-3M melanoma 78.8% | MDA-MB-231 breast 72.8% | RXF 393 renal 60% | SF-268 CNS 41.3% | SF-295 CNS 69% | SF-539 CNS 75.2% | UACC-257 melanoma 89.1% | M14 melanoma 60.8% | HCT-15 colon 44.8% | HT29 colon 51% | SNB-75 CNS 26.3% | SNB-19 CNS 66.1% | U251 CNS 64.6% | PC-3 prostate 49.8% | SK-MEL-5 melanoma 25.2% | UACC-62 melanoma 56.8% | LOX IMVI melanoma 61.6% | SK-MEL-28 melanoma 84.9%

C=C1C(=O)O[C@H]2[C@H]1CC/C(COC(=O)NCc1ccc(Cn3c(=O)sn(CCCCl)c3=O)cc1)=C\CC[C@@]1(C)O[C@@H]21
inactive: MDA-MB-231 breast 14.4% | SF-268 CNS 44.5% | SF-295 CNS 101% | UACC-257 melanoma 10.4% | SNB-75 CNS 70.2% | SNB-19 CNS 76.1% | U251 CNS 57.7% | PC-3 prostate 67.1% | SK-MEL-5 melanoma 42.5% | UACC-62 melanoma 26.8% | SK-MEL-28 melanoma 28.1%
active: DU-145 prostate 8.01% | K-562 leukemia 0.0582% | MALME-3M melanoma -57.1% | RXF 393 renal -76.7% | SF-539 CNS -7.17% | M14 melanoma 5.43% | HCT-15 colon 8.02% | HT29 colon -30.2% | LOX IMVI melanoma -48.2%

CC(C)(C)CC(C)(C)Nc1c(-c2ccc(-c3ccccc3)cc2)nc2cnccn12
inactive: DU-145 prostate 94.9% | K-562 leukemia 62.7% | MALME-3M melanoma 108% | MDA-MB-231 breast 90.6% | RXF 393 renal 94.4% | SF-268 CNS 81.5% | SF-295 CNS 97.6% | SF-539 CNS 90.5% | UACC-257 melanoma 83.3% | M14 melanoma 89.2% | HCT-15 colon 84.5% | HT29 colon 30.5% | SNB-75 CNS 88.7% | SNB-19 CNS 94.3% | U251 CNS 59.7% | PC-3 prostate 65.4% | SK-MEL-5 melanoma 101% | UACC-62 melanoma 75.9% | LOX IMVI melanoma 97.2% | SK-MEL-28 melanoma 100%

CCCCOC(=O)c1ccc(NC(=O)C(C)N2CCOCC2)cc1 (stereo not given)
inactive: DU-145 prostate 107% | K-562 leukemia 91.1% | MALME-3M melanoma 91.8% | MDA-MB-231 breast 102% | RXF 393 renal 102% | SF-268 CNS 103% | SF-295 CNS 101% | SF-539 CNS 102% | UACC-257 melanoma 98.3% | M14 melanoma 93.7% | HCT-15 colon 108% | HT29 colon 79.5% | SNB-75 CNS 107% | SNB-19 CNS 99.5% | U251 CNS 93.2% | PC-3 prostate 72.7% | SK-MEL-5 melanoma 104% | UACC-62 melanoma 95.1% | LOX IMVI melanoma 101% | SK-MEL-28 melanoma 112%

COc1cc(-c2ccc(-c3ccc(C(=N)N)nc3)s2)cc(OC)c1OC
inactive: DU-145 prostate 49.9% | MALME-3M melanoma 24.7% | MDA-MB-231 breast 44.2% | RXF 393 renal 77.1% | SF-268 CNS 86.1% | SF-295 CNS 40.1% | UACC-257 melanoma 92.9% | M14 melanoma 43.1% | HCT-15 colon 21.4% | HT29 colon 14.2% | SNB-75 CNS 68.5% | SNB-19 CNS 65.2% | U251 CNS 28.9% | PC-3 prostate 54.7% | SK-MEL-5 melanoma 37.6% | UACC-62 melanoma 59.5% | SK-MEL-28 melanoma 59.3%
active: K-562 leukemia 5.58% | SF-539 CNS 1.84% | LOX IMVI melanoma -14.3%

COc1cc(/C=C2\C=C(c3ccccc3)N(CCc3ccccc3)C2=O)cc(OC)c1OC
active: MDA-MB-231 breast 5.9% | SF-539 CNS -17.2% | SNB-75 CNS -6.74%
inactive: DU-145 prostate 73.8% | K-562 leukemia 94.2% | MALME-3M melanoma 50.1% | RXF 393 renal 72.3% | SF-268 CNS 44.7% | SF-295 CNS 53.3% | UACC-257 melanoma 88.2% | M14 melanoma 73.6% | HCT-15 colon 94.1% | HT29 colon 74.8% | SNB-19 CNS 65.4% | U251 CNS 52.5% | PC-3 prostate 76.2% | SK-MEL-5 melanoma 57.7% | UACC-62 melanoma 56.1% | LOX IMVI melanoma 58.2% | SK-MEL-28 melanoma 84.1%

NC(=S)c1csc(CCNC(=O)c2ccccc2)n1
inactive: DU-145 prostate 129% | K-562 leukemia 110% | MALME-3M melanoma 125% | MDA-MB-231 breast 107% | RXF 393 renal 128% | SF-268 CNS 111% | SF-295 CNS 96.9% | SF-539 CNS 114% | UACC-257 melanoma 94.2% | M14 melanoma 110% | HCT-15 colon 100% | HT29 colon 107% | SNB-75 CNS 97.7% | SNB-19 CNS 107% | U251 CNS 97.6% | PC-3 prostate 96.6% | SK-MEL-5 melanoma 115% | UACC-62 melanoma 105% | LOX IMVI melanoma 110% | SK-MEL-28 melanoma 108%

CCCCN1CCN(c2ccc3nc(-c4ccc5nc(-c6cc(OC)c(OC)c(OC)c6)[nH]c5c4)[nH]c3c2)CC1
active: RXF 393 renal -43.4%
inactive: DU-145 prostate 91.6% | K-562 leukemia 30.8% | MALME-3M melanoma 21.1% | MDA-MB-231 breast 78.9% | SF-268 CNS 71.8% | SF-295 CNS 58.6% | SF-539 CNS 61.1% | UACC-257 melanoma 87.9% | M14 melanoma 59% | HCT-15 colon 99.2% | HT29 colon 56% | SNB-75 CNS 38.7% | SNB-19 CNS 71.9% | U251 CNS 56.3% | PC-3 prostate 57.4% | SK-MEL-5 melanoma 44.8% | UACC-62 melanoma 39.5% | LOX IMVI melanoma 40.7% | SK-MEL-28 melanoma 66.3%

O=S(=O)(Cc1ccccc1)c1nc2ccccc2s1
inactive: DU-145 prostate 86.7% | K-562 leukemia 13.5% | MALME-3M melanoma 73.6% | MDA-MB-231 breast 85.1% | RXF 393 renal 109% | SF-268 CNS 79% | SF-295 CNS 109% | SF-539 CNS 92% | UACC-257 melanoma 78.7% | M14 melanoma 18.3% | HCT-15 colon 33.3% | HT29 colon 25.6% | SNB-75 CNS 90% | SNB-19 CNS 97.1% | U251 CNS 92.1% | PC-3 prostate 79.5% | SK-MEL-5 melanoma 67.4% | UACC-62 melanoma 71.1% | LOX IMVI melanoma 10.8% | SK-MEL-28 melanoma 93.8%

CCNCCNc1cc(-c2ccc(F)cc2)c(C#N)c2nc3ccccc3n12
inactive: DU-145 prostate 46.4% | MDA-MB-231 breast 17.9% | RXF 393 renal 29.7% | SF-268 CNS 53.8% | SF-295 CNS 38.5% | HCT-15 colon 23.8% | HT29 colon 16.6% | SNB-75 CNS 48.4% | SNB-19 CNS 79.3% | U251 CNS 17.1% | PC-3 prostate 42.1% | UACC-62 melanoma 12.7%
active: K-562 leukemia -19.1% | MALME-3M melanoma -60.1% | SF-539 CNS -88.4% | UACC-257 melanoma -76.8% | M14 melanoma -64.1% | SK-MEL-5 melanoma -62.9% | LOX IMVI melanoma -77.4% | SK-MEL-28 melanoma -91%

CN(CCCCCCCCNc1ccnc2ccccc12)Cc1ccc(-c2ccc(-c3ccc(C#N)cc3)s2)cc1
inactive: SNB-75 CNS 42.5%
active: DU-145 prostate -67.3% | K-562 leukemia -18.4% | MALME-3M melanoma -80.7% | MDA-MB-231 breast -80.1% | RXF 393 renal -86% | SF-268 CNS -76.6% | SF-295 CNS -64.1% | SF-539 CNS -89% | UACC-257 melanoma -38.7% | M14 melanoma -84% | HCT-15 colon -82.1% | HT29 colon -55.1% | SNB-19 CNS -14.6% | U251 CNS -73.7% | PC-3 prostate -63.7% | SK-MEL-5 melanoma -100% | UACC-62 melanoma -37.4% | LOX IMVI melanoma -96.2% | SK-MEL-28 melanoma -84.1%

CC(C)n1nc(C#Cc2cccc(O)c2)c2c(N)ncnc21
active: DU-145 prostate -6.9% | K-562 leukemia -23% | MALME-3M melanoma -74.9% | MDA-MB-231 breast -67.7% | RXF 393 renal -87.2% | SF-268 CNS -49.4% | SF-295 CNS -71.9% | SF-539 CNS -75.4% | UACC-257 melanoma -41.4% | M14 melanoma -63.8% | HCT-15 colon -11.2% | HT29 colon -17.7% | SNB-75 CNS -84.7% | SNB-19 CNS -21.4% | U251 CNS -37.1% | PC-3 prostate -11.8% | SK-MEL-5 melanoma -91.8% | UACC-62 melanoma -88.9% | LOX IMVI melanoma -92.4% | SK-MEL-28 melanoma -47.5%

COc1ccc(/C=C(\C#N)n2nnc3ccccc32)cc1
inactive: K-562 leukemia 15% | MALME-3M melanoma 44.1% | SF-268 CNS 21.3% | UACC-257 melanoma 77.5% | HT29 colon 11% | SNB-19 CNS 23% | U251 CNS 17.6% | PC-3 prostate 15.8% | UACC-62 melanoma 21.4% | SK-MEL-28 melanoma 36.2%
active: DU-145 prostate -5.07% | MDA-MB-231 breast -14.5% | RXF 393 renal -39.3% | SF-295 CNS -3.98% | SF-539 CNS -46.4% | M14 melanoma -11% | HCT-15 colon 8.56% | SNB-75 CNS -31.7% | SK-MEL-5 melanoma 6.7% | LOX IMVI melanoma 2.08%

— PubChem BioAssay (NCI)
